A short description of test [1]: Cell Viability - Jurkat (AID 426;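 active means dose-dependent loss of cell ATP signal giving a full or clear fitted curve, ranked by lower potency value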;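 further: potency means the concentration at half of the fitted maximal effect; cells exposed to compound for 40 hours at 37 °C before ATP read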). The note with it: qHTS. Summed up: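 Luminescent ATP read-out (CellTiter-Glo, 20 min at room temperature) after 40 hr compound exposure at 37 °C of Jurkat E6-1 cells, 5000/well. Decreased ATP taken as cytotoxicity; AC50 from standard Hill equation.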
A general note: qHTS replaces the single test concentration by a dilution series.

Test [2] has as its target Mitogen-activated protein kinase 10 (Mus musculus) (UniProt Q61831). In words: JNK3 AlphaScreen Assay (AID 530; active means well fitted curve in either direction with a large enough effect, not every such curve was filed as active;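 further: kinase came from lysate of stimulated human HepG2 cells; signal reports phosphorylation of biotinylated GST-cJun 1-79 at Ser73 with 10 µM ATP; on the % scale 0 is the no-effect control and ±100 the full control effect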). As to conditions: JNK3 lysate, c-Jun phosphorylation; series mostly up to 57.1 µM. The procedure, abridged: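 Kinase buffer: 20 mM Tris-HCl pH 7.6, 10 mM MgCl2, 1 mM DTT, 0.1 mM Na3VO4, 0.01% Tween-20; ATP 10 uM. Substrate biotin-GST-cJun(1-79), enzyme from activated HepG2 lysates. Detection by Ser73 phospho-antibody AlphaScreen.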
(Bead proximity is the source of the signal in Alpha formats.)

The nature of test [3]: Cell Viability - H-4-II-E (AID 543).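 Further: cells exposed to compound for 40 hours; on the % scale 0 is the no-effect control and ±100 the full control effect; nearly all actives have a fitted effect of over 35% in size.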 The note with it: H-4-II-E rat hepatoma viability; series mostly up to 92.2 µM. Summed up: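 qHTS, rat hepatoma H-4-II-E, 1500 cells/well; 40 hr compound exposure, 37 °C; CellTiter-Glo ATP luminescence after 20 min RT; AC50 by standard Hill fit.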
In test [4] the target is Cytochrome P450 3A4 (Homo sapiens) (UniProt P08684). In words: qHTS Assay for Inhibitors and Substrates of Cytochrome P450 3A4 (AID 884). Further: nearly all actives have a fitted effect of over 50% in size. Further: potency means the concentration at half of the fitted maximal effect. The note with it: recombinant CYP3A4, Luciferin-PPXE luminescence; series mostly up to 57.1 µM. The procedure, abridged:
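Luminescent readout of luciferin produced by CYP3A4 (20 nM) dealkylation of Luciferin-PPXE, 25 uM (its KM). NADPH-driven reaction ran 60 min at RT after 10 min compound preincubation; data scaled to 57 uM ketoconazole as 100% inhibition.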

A short description of test [5]: Cell Viability - LYMP2-001 (AID 921).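 Further: 0% = DMSO only and full inhibition = tetraoctylammonium bromide control wells; nearly all actives have a fitted effect of over 70% in size.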 The note with it: LYMP2-001 lymphoblastoid cell viability; series mostly up to 92.2 µM. The procedure, abridged:
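Cellular ATP loss read by luciferase luminescence after 24 h compound exposure at 37 C in complete medium. LYMP2-001 lymphoblastoid cells, 2500/well; qHTS concentration-response data fitted with Hill equation for AC50.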

Test [6] in a line: MultiTox-Fluor Cytotoxicity Assay - LYMP1-002 - Dead Cells (AID 960).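 Further: 0% = DMSO and 100% = tetraoctylammonium bromide; nearly all actives have a fitted effect of over 60% in size.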 As to conditions: LYMP1-002 lymphoblastoid cells, dead-cell protease fluorescence; series mostly up to 46.1 µM. The procedure, abridged: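 Readout: fluorescence at 485/520 from cell-impermeant bis-AAF-R110 cleaved by proteases leaking from damaged cells. LYMP1-002 lymphoblastoid line, 16 hr compound treatment at 37 C, concentration-response in qHTS format; Hill-equation AC50 values.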

Test [7] can be described thus: Cell Viability - LYMP2-024 (AID 988).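 Further: cells exposed to compound for 24 hr at 37 °C; plate controls were DMSO only for no effect and 92 µM tetraoctylammonium bromide for full effect; nearly all actives have a fitted effect of over 60% in size.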 As to conditions: LYMP2-024 lymphoblastoid cell viability; series mostly up to 92.2 µM. Summed up: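 ATP-based luminescence (CellTiter-Glo, 30 min RT) after 24 h compound exposure at 37 C of 2500 lymphoblastoid cells/well; decrease in ATP taken as cytotoxicity. qHTS concentration-response fitted to standard Hill equation for AC50.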

Test [8] deals with Estrogen receptor (Homo sapiens) (UniProt P03372). In words: qHTS assay for small molecule antagonists of estrogen receptor alpha signaling (AID 588513; active means well fitted curve in the direction sought with a large enough effect in the signal ratio, with a control signal flat, not every such curve was filed as active; the % refers to the signal ratio; further: on the % scale 0 is the no-effect control and ±100 the full control effect). The note with it: ER-alpha-UAS-bla HEK293, beta-lactamase ratio, antagonist mode; series mostly up to 76.9 µM. Summed up:
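Antagonist mode: inhibition of 0.5 nM 17-beta-estradiol-driven beta-lactamase reporter in HEK 293 ER-alpha-UAS-bla cells, 18 h at 37C, CCF4 readout after 2 h at RT. Normalised to estradiol and DMSO; titration fitted to Hill.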

Test [9] concerns the target Bile acid receptor (Homo sapiens) (UniProt Q96RI1). In words: qHTS assay for small molecule agonists of farnesoid X receptor signaling (AID 588527; calls by dose curve;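 further: 0% = vehicle basal and 100% = reference agonist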). As to conditions: HEK293T FXR-UAS-bla, beta-lactamase ratio, 16 h; stronger effect = higher value. The procedure, abridged:
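Read-out: beta-lactamase reporter fluorescence with CCF4 substrate in GeneBLAzer FXR-UAS-bla HEK293T cells, after 16 h compound exposure at 37 C. Response scaled between DMSO basal (0%) and chenodeoxycholic acid at 100 uM (100%).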

In test [10] the target is Glucocorticoid receptor (Homo sapiens) (UniProt P04150). In words: qHTS assay for small molecule agonists of glucocorticoid receptor signaling (AID 588532; active means well fitted curve in the direction sought with a large enough effect in the signal ratio, with a control signal flat; the % refers to the signal ratio;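 further: 100% = dexamethasone at 0.1 µM and 0% = DMSO only wells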). The note with it: HeLa MMTV-bla, beta-lactamase ratio, agonist, 18 h; stronger effect = higher value; percent of dexamethasone control, DMSO zero. Summed up:
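Agonist-mode qHTS: GRE-driven beta-lactamase in HeLa cells exposed 18 h to titrated compounds (up to 92 uM), then CCF4 ratio read after 2 h at RT; Hill-fitted EC50, efficacy relative to 0.1 uM dexamethasone.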

Test [11] shares this target. In words: qHTS assay for small molecule antagonists of glucocorticoid receptor signaling (AID 588533; active means well fitted inhibition curve with a large enough effect in the signal ratio, with a control signal flat, not every such curve was filed as active; the % refers to the signal ratio;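 further: cells stimulated with 2 nM dexamethasone as agonist; on the % scale 0 is the no-effect control and ±100 the full control effect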). The note with it: HeLa MMTV-bla, GRE beta-lactamase ratio, antagonist mode, 18 h; series mostly up to 76.8 µM. The procedure, abridged:
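Antagonist-mode qHTS: compound titrations added to GRE-bla HeLa cells, then dexamethasone 2 nM final; 18 h, 37 C. CCF4 FRET fluorescence normalized to dexamethasone and DMSO; IC50 from Hill fit.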

In test [12] the target is Vitamin D3 receptor (Homo sapiens) (UniProt P11473). In words: qHTS assay for small molecule antagonists of vitamin D receptor signaling (AID 588541; calls by dose curve;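 further: receptor activated by calcitriol during compound treatment; on the % scale 0 is the no-effect control and ±100 the full control effect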). The note with it: HEK293T VDR-UAS-bla, beta-lactamase ratio, antagonist mode; series mostly up to 76.7 µM. The procedure, abridged: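 Antagonist-mode beta-lactamase reporter assay: HEK293T VDR-UAS-bla cells were exposed to titrated compound alongside 1-alpha,25-dihydroxyvitamin D3 at 3 nM final for 16 h. Values were normalized to the 50 nM agonist control and DMSO basal, with IC50 and efficacy from Hill equation fits.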
Sequence of Vitamin D3 receptor (Homo sapiens) (P11473 whole entry, looked up): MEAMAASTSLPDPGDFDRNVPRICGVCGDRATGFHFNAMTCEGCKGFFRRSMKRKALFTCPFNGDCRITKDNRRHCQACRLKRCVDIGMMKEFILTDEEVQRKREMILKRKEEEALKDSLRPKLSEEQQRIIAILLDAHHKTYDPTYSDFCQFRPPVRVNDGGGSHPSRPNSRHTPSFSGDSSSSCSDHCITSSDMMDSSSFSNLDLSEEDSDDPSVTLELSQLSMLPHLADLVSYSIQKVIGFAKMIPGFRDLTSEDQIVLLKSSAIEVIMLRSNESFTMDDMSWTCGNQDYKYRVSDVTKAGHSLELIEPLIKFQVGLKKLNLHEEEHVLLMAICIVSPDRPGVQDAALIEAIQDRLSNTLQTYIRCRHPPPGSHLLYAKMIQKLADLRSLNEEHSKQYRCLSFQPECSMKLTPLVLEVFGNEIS

Test [13] has the same target. In words: qHTS assay for small molecule agonists of vitamin D receptor signaling (AID 588543; calls by dose curve;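 further: 0% = DMSO basal and 100% = reference agonist control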). The note with it: HEK293T VDR-UAS-bla, beta-lactamase ratio, 16 h; series mostly up to 76.8 µM. Summed up:
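Agonist-mode beta-lactamase reporter: HEK293T VDR-UAS-bla cells in charcoal-stripped 2% FBS, compound series 16 h 37 C, CCF4 2 h RT. EC50 from Hill fit, scaled against DMSO and 50 nM calcitriol control.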

Test [14] deals with Thyroid hormone receptor beta (Homo sapiens) (UniProt P10828). In words: qHTS assay for small molecule agonists of thyroid hormone receptor beta signaling (AID 588545; calls by dose curve;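 further: 0% = DMSO only and 100% = 10 nM T3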). The note with it: TR-UAS-bla GripTite HEK 293, beta-lactamase ratio, agonist mode, 18 h, percent of T3 response, DMSO as zero; series mostly up to 76.7 µM. The procedure, abridged: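 Efficacy and EC50 values derive from Hill fits of qHTS titration data, normalized to 10 nM T3 and DMSO-only wells. HEK 293 reporter cells were stimulated for 18 hrs at 37 C, with beta-lactamase activity measured by CCF4 fluorescence.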
Sequence of Thyroid hormone receptor beta (Homo sapiens) (P10828 whole entry, looked up): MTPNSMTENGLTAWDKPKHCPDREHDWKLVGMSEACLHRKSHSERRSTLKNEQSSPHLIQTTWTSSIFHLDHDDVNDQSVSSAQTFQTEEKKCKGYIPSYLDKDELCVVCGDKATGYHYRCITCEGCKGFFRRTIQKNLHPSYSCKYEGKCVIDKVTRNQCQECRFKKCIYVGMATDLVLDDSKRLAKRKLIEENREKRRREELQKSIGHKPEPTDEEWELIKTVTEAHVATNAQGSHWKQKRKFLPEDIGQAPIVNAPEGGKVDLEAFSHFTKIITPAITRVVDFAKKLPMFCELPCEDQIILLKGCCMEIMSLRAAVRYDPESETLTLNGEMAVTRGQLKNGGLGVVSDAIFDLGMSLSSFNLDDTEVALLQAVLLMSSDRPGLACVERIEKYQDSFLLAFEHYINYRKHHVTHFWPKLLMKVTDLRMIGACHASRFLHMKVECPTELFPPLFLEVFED

Test [15] shares this target. In words: qHTS assay for small molecule antagonists of thyroid hormone receptor beta signaling (AID 588547; active means well fitted inhibition curve with a large enough effect in the signal ratio, with a control signal flat, not every such curve was filed as active; the % refers to the signal ratio). The note with it: TR-UAS-bla HEK293, beta-lactamase ratio, antagonist mode, 18 h. The procedure, abridged: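 Inhibition of T3-driven (0.4nM final) beta-lactamase reporter activity was measured over 0.59 nM to 92 uM compound after 18 h at 37 C. The cells were GripTite HEK293 TR-UAS-bla in charcoal/dextran-stripped serum, with CCF4 ratio read-out and IC50 from Hill fits.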

A short description of test [16]: qHTS assay for small molecule agonists of the antioxidant response element (ARE) signaling pathway (AID 651741; active means well fitted activation curve with a large enough effect in the signal ratio; the % refers to the signal ratio; further: potency means the concentration at half of the fitted maximal effect; on activation: % of control where 0% means no effect). As to conditions: HepG2 ARE-bla reporter, beta-lactamase FRET ratio, 16 h; series mostly up to 96 µM. The procedure, abridged: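 Agonist activity is measured as ARE-driven beta-lactamase expression in a stable HepG2 reporter line, using 16 h compound treatment at 37 C and a FRET substrate fluorescence readout after 2 h.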

Test [17] addresses Tumor necrosis factor (Homo sapiens) (UniProt P01375). In words: qHTS assay to identify small molecules that stimulate Tumor Necrosis Factor-alpha (TNF-alpha) secretion (AID 651757; active means well fitted curve in the direction sought with a large enough effect in the signal ratio; the % refers to the signal ratio; further: 0% is about no effect). The note with it: Human cells, HTRF 665/615 ratio; series mostly up to 92.2 µM. Summed up:
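THP-1 cells, 3000/well; compound 17 hrs, 37 C; add cryptate/XL665 anti-TNF-alpha antibody pair; 3 hr RT; TR-FRET (HTRF) read of secreted TNF-alpha. Quantitative HTS format.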

The nature of test [18]: qHTS assay for small molecule antagonists of the retinoid-related orphan receptor gamma (ROR-gamma) signaling pathway - cell viability counter screen (AID 720652; active means well fitted curve in the direction sought with a large enough effect in the repeat runs; an effect the other way counts as inactive or inconclusive). The note with it: RORgamma reporter cell line viability counter screen; series mostly up to 92.2 µM. Summed up:
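CHO RORE-LUC/TET-ROR line, 1,000 cells/well, 37 C 5% CO2 5 hr; cpd or DMSO + doxycycline induction, 16 hr. CellTiter-Glo, 30 min RT, luminescence = ATP content.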

In test [19] the target is Nuclear receptor subfamily 1 group I member 2 (Rattus norvegicus) (UniProt Q9R1A7). In words: qHTS assay for small molecule activators of the rat pregnane X receptor (rPXR) signaling pathway (AID 651751; call rule not given here; further: 0% is about no effect). The note with it: rPXR reporter cells, luciferase (One-Glo), 24 h.
Sequence of Nuclear receptor subfamily 1 group I member 2 (Rattus norvegicus) (Q9R1A7 whole entry, looked up): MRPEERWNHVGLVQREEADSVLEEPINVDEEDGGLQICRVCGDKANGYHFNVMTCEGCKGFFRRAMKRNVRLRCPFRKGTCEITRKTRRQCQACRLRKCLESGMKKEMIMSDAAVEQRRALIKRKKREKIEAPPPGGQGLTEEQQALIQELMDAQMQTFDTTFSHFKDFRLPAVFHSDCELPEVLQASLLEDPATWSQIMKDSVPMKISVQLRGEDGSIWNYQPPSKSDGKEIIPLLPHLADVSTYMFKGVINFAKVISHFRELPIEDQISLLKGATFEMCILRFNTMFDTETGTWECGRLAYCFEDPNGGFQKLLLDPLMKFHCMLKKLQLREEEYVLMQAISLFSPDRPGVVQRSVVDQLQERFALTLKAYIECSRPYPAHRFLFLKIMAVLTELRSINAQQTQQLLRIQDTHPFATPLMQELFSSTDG
Test [20] is described as follows: qHTS assay for small molecule activators of the human pregnane X receptor (PXR) signaling pathway (AID 720659; call rule not given here; further: 0% is about no effect). As to conditions: DPX-2 HepG2 CYP3A4-luciferase, 24 h; series mostly up to 92.3 µM.

Values joined by “and” are separate entries in the source; they are usually repeats but may differ in a detail not shown here. Equal entries are not always repeated. Inconclusive results are not listed. A structure can be active in one record and inactive in another. Active and inactive are the calls of the source. Unless noted, the call rests on the fitted dose curve; in most records, active means well fitted curve in the direction sought with a large enough effect; inconclusive means small, poorly fitted or top-dose-only effect, or another doubt; inactive means no such curve, though single readings can be large; an effect the other way counts as inactive or inconclusive.

Data on six compounds can be found in PubChem BioAssay (NCATS).

Sequence of Glucocorticoid receptor (Homo sapiens) (P04150 whole entry, looked up): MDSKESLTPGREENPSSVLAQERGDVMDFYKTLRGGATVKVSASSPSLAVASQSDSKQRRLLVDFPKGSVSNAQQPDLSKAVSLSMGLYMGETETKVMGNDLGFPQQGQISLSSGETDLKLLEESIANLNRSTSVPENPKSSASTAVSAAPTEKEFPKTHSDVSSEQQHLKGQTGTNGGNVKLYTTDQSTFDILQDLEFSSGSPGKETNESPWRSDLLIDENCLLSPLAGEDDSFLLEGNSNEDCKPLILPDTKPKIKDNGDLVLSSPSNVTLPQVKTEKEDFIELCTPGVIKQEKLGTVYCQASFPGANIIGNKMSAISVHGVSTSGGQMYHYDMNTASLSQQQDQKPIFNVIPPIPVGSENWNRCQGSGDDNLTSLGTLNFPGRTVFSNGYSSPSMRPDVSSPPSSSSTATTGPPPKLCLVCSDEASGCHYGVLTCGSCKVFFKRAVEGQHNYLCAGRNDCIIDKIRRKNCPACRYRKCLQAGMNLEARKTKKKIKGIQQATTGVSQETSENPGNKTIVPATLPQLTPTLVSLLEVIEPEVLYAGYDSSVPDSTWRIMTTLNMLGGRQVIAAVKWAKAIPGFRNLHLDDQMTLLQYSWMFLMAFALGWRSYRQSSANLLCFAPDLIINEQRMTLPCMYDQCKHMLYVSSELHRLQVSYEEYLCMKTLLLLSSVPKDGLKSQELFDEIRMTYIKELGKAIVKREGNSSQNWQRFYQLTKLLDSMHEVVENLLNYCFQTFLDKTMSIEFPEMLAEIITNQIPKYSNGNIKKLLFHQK
Sequence of Cytochrome P450 3A4 (Homo sapiens) (P08684 whole entry, looked up): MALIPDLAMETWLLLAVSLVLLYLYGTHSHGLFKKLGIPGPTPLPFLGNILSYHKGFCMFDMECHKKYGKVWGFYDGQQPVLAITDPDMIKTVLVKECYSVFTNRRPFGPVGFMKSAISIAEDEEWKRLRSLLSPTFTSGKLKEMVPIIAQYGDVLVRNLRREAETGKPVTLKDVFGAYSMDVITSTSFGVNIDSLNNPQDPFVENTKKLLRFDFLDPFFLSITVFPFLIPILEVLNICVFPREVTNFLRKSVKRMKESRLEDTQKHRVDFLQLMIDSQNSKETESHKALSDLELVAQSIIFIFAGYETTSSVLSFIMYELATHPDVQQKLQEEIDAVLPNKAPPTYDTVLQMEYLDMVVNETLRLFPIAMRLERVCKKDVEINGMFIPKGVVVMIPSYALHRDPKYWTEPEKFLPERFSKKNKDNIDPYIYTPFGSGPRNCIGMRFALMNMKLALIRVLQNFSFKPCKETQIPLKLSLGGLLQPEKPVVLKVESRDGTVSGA
Sequence of Estrogen receptor (Homo sapiens) (P03372 whole entry, looked up): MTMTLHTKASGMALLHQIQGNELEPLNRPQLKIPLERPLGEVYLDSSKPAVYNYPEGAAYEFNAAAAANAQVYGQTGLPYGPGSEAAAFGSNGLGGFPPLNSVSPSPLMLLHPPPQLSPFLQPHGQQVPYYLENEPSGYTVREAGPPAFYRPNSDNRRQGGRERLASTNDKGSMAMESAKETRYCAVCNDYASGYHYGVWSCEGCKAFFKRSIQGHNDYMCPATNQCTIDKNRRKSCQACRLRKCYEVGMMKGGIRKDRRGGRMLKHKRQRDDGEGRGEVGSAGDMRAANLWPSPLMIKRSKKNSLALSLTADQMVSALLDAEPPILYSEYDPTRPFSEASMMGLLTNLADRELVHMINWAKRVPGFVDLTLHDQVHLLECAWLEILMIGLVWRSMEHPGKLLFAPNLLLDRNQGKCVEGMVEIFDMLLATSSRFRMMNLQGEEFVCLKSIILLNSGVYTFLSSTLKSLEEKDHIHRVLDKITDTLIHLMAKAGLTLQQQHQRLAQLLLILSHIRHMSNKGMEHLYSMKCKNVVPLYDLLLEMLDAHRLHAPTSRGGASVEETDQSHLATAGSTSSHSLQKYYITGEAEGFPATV
Sequence of Bile acid receptor (Homo sapiens) (Q96RI1 whole entry, looked up): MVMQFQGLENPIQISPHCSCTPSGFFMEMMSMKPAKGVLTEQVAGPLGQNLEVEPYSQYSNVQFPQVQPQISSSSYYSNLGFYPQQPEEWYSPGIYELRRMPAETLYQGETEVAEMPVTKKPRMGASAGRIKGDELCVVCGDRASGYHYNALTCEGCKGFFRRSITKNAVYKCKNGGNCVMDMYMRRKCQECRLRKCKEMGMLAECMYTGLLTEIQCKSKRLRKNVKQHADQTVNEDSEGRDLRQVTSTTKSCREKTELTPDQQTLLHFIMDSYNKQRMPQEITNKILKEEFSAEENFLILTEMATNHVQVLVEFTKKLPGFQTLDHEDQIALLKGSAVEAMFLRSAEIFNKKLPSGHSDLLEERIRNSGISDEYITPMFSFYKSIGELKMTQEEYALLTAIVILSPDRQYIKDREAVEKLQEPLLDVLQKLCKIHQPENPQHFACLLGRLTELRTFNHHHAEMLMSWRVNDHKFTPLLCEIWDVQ
Sequence of Tumor necrosis factor (Homo sapiens) (P01375 whole entry, looked up): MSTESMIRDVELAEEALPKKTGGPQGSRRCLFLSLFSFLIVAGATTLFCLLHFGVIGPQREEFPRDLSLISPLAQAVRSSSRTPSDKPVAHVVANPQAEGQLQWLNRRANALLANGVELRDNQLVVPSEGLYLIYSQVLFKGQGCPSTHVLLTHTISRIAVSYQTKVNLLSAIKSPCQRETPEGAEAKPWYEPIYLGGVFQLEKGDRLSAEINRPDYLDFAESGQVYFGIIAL

On to `CC(O)CCl` (stereo not given), for which the Potency in [1] was > 92 µM (inactive); in test [16], 54.5 µM (active). Further, the outcome in [2], in [12], in [13], in test [14], in [17] and in test [20] was inactive. For the same compound, the Potency entry in [3], in test [4], in test [5], in test [6], in [7] and in test [8] was “inactive” each time. Further, the Potency result in test [11] and in [18] was “inactive” in each case. Besides, the activation is -2.4% (inactive) and 3.49% (inactive) in test [9]; -3.59% (inactive) and -2.54% (inactive) in [10]. Besides, in test [15], the activity change % (negative = inhibition) is -4.17% (inactive). For the same compound, the max response in test [19] is 4.48% (inactive) and -2.85% (inactive).
As to `Clc1nc(Cl)nc(Nc2ccccc2Cl)n1`, the Potency in test [1] was > 92 µM (inactive). Also, the compound was called inactive in test [2], in test [12], in test [13], in [14] and in test [17]. The Potency result in test [3], in [4], in test [5], in test [6], in test [7] and in [8] was “inactive” throughout. Further, the Potency result in test [11] and in test [18] was “inactive” each time. In addition, the activation in test [10] was 0.42% (inactive) and 30.1% (inactive). Moreover, in test [15], the activity change % (negative = inhibition) is 11.4% (inactive).
As for `c1ccc(-c2ccccc2)cc1`, the call in test [2], in [14] and in test [17] was inactive. Further, the Potency result in [3], in test [4], in [6], in test [7], in [8] and in [11] was “inactive” each time. The Potency result in [18] is “inactive”. The activation in test [9] is -2.99% (inactive) and -4% (inactive); in [10], -0.478% (inactive) and -3.49% (inactive). For the same compound, in test [15], the activity change % (negative = inhibition) was -3.07% (inactive) and -0.354% (inactive). Moreover, the Potency result in test [16] was “inactive and 54.5 µM (active)”.
As for `C=CC(=O)OCC`, in test [1], the Potency was > 92 µM (inactive). In addition, the compound was classed as inactive in test [2], in [14], in test [17] and in [20]. For the same compound, the Potency result in test [3], in test [4], in [5], in test [6], in test [7] and in test [8] was “inactive” in each case. The Potency result in test [11], in test [16] and in [18] was “inactive” throughout. Besides, the activation in [9] is -1.2% (inactive); in test [10], 2.08% (inactive). The activity change % (negative = inhibition) in [15] is -5% (inactive). Also, the max response in test [19] was -4.65% (inactive).
Regarding `Cc1ccccc1N`, the Potency is > 92 µM (inactive) in [1]; “inactive and 25.1 µM (active)” in test [4]. Further, the compound was called inactive in [2], in test [14], in [17] and in test [20]. Further, the Potency result in [3], in test [5], in [6], in test [7], in [16] and in [18] was “inactive” throughout. Also, the activity change % (negative = inhibition) in test [15] was 0.476% (inactive) and 3.77% (inactive). In test [19], the max response was -2.81% (inactive) and 0.311% (inactive).
On to `N#CCCCl`, for which the Potency in test [1] is > 92 µM (inactive). The outcome in [2], in [12], in test [13], in [14], in test [17] and in test [20] was inactive. Further, the Potency entry in test [3], in [4], in test [5], in test [6], in [7] and in [11] was “inactive” in each case. The Potency entry in test [16] and in test [18] was “inactive” throughout. In addition, in test [10], the activation is -5% (inactive) and -0.386% (inactive). Also, in test [15], the activity change % (negative = inhibition) is -2.7% (inactive) and 7.92% (inactive). Also, the max response in [19] is -4.29% (inactive) and -2.84% (inactive).
